# Reference: PubChem BioAssay AID1159580 (chemical genetic matrix, 2015)
# “And” between values parts separate entries of the source, which are not always exact repeats. Identical values can stand only once. The campaign covered roughly 5,500 compounds. About 2,000 (36%) were called active. Roughly 18% stayed inconclusive and do not appear here. The list shows a part of the results. A number with no mark means an inactive call. No stated cut-off is given here; in the data, active means normalized growth mostly below about 0.91 (no sharp cut-off); inconclusive means no clear call, values can overlap the other calls; inactive means mostly above about 0.92.
# Assay: chemical genetic growth profiling, strain panel (AID 1159580);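 further: tested at 20 µM; growth read once vehicle control cultures reached saturation at 30 °C; 1 = growth at the plate median or of vehicle wells; lower values mean less growth of the strain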
# Conditions: S. cerevisiae deletion strains, growth OD
compound,measurement,setting,value
CC1(C)C2CC[C@]3(C)C(C(=O)C=C4[C@H]5C[C@@](C)(C(=O)O)CC[C@]5(C)CC[C@]43C)[C@@]2(C)CC[C@@H]1O (stereo partly specified),normalized growth,"locus YAL013W, strain DEP1, hits give low values",1.04
same,normalized growth,"locus YAL021C, strain ccr4, hits give low values",1.02
same,normalized growth,"locus YAL026C, strain drs2, hits give low values",0.881 (active)
same,normalized growth,"locus YAL030W, strain snc1, hits give low values",1
same,normalized growth,"locus YBL061C, strain skt5, hits give low values",0.972
same,normalized growth,"locus YBR009C, strain hhf1, hits give low values",0.861 (active)
same,normalized growth,"locus YBR021W, strain FUR4, hits give low values",1
same,normalized growth,"locus YBR023C, strain chs3, hits give low values",0.941
same,normalized growth,"locus YBR171W, strain sec66, hits give low values",1.02
same,normalized growth,"locus YBR229C, strain ROT2, hits give low values",1.04
same,normalized growth,"locus YBR231C, strain swc5, hits give low values",0.98
same,normalized growth,"locus YBR279W, strain paf1, hits give low values",0.948
same,normalized growth,"locus YCL011C, strain gbp2, hits give low values",0.923
same,normalized growth,"locus YCL016C, strain dcc1, hits give low values",0.944
same,normalized growth,"locus YCL029C, strain bik1, hits give low values",0.962
same,normalized growth,"locus YCL061C, strain MRC1, hits give low values",0.96
same,normalized growth,"locus YCL069W, strain vba3, hits give low values",0.955
same,normalized growth,"locus YCR088W, strain abp1, hits give low values",1.01
same,normalized growth,"locus YDL005C, strain med2, hits give low values",1
same,normalized growth,"locus YDL035C, strain GPR1, hits give low values",0.969
same,normalized growth,"locus YDL040C, strain nat1, hits give low values",0.995
same,normalized growth,"locus YDL074C, strain BRE1, hits give low values",1.02
same,normalized growth,"locus YDL101C, strain DUN1, hits give low values",1.02
same,normalized growth,"locus YDL134C, strain PPH21, hits give low values",1.03
same,normalized growth,"locus YDL185W, strain tfp1, hits give low values",1.01
same,normalized growth,"locus YDL192W, strain arf1, hits give low values",1.01
same,normalized growth,"locus YDR001C, strain nth1, hits give low values",1.02
same,normalized growth,"locus YDR069C, strain doa4, hits give low values",0.985
same,normalized growth,"locus YDR101C, strain arx1, hits give low values",0.988
same,normalized growth,"locus YDR137W, strain rgp1, hits give low values",0.743 (active)
same,normalized growth,"locus YDR150W, strain NUM1, hits give low values",1.06
same,normalized growth,"locus YDR159W, strain sac3, hits give low values",0.977
same,normalized growth,"locus YDR162C, strain NBP2, hits give low values",1.02
same,normalized growth,"locus YDR195W, strain ref2",1.1
same,normalized growth,"locus YDR297W, strain sur2, hits give low values",0.963
same,normalized growth,"locus YDR318W, strain mcm21, hits give low values",0.994
same,normalized growth,"locus YDR334W, strain swr1, hits give low values",1.04
same,normalized growth,"locus YDR335W, strain msn5, hits give low values",0.941
same,normalized growth,"locus YDR388W, hits give low values",1.01
same,normalized growth,"locus YDR392W, strain spt3, hits give low values",0.493 (active)
same,normalized growth,"locus YDR502C, strain sam2, hits give low values",1
same,normalized growth,"locus YEL003W, strain gim4, hits give low values",0.97
same,normalized growth,"locus YEL037C, strain rad23, hits give low values",1.01
same,normalized growth,"locus YEL061C, strain CIN8 (second series), hits give low values",0.983
same,normalized growth,"locus YEL061C, strain CIN8, hits give low values",1.04
same,normalized growth,"locus YER015W, strain faa2, hits give low values",0.933
same,normalized growth,"locus YER016W, strain bim1, hits give low values",1.02
same,normalized growth,"locus YER110C, hits give low values",1.01
same,normalized growth,"locus YER111C, strain swi4, hits give low values",1.01
same,normalized growth,"locus YER155C, strain BEM2 (second series), hits give low values",0.874
same,normalized growth,"locus YER155C, strain BEM2, hits give low values",1.05
same,normalized growth,"locus YER167W, strain BCK2, hits give low values",1.04
same,normalized growth,"locus YFR010W, strain ubp6, hits give low values",0.99
same,normalized growth,"locus YGL078C, strain dbp3, hits give low values",0.94
same,normalized growth,"locus YGL086W, strain mad1, hits give low values",1.01
same,normalized growth,"locus YGL167C, strain pmr1, hits give low values",1.02
same,normalized growth,"locus YGL173C, strain kem1, hits give low values",0.999
same,normalized growth,"locus YGL227W, strain vid30, hits give low values",1.02
same,normalized growth,"locus YGL240W, strain doc1, hits give low values",0.879 (active)
same,normalized growth,"locus YGL248W, strain PDE1, hits give low values",1.03
same,normalized growth,"locus YGL253W, strain hxk2, hits give low values",0.754 (active)
same,normalized growth,"locus YGR078C, strain PAC10, hits give low values",1.01
same,normalized growth,"locus YGR135W, strain pre9, hits give low values",0.985
same,normalized growth,"locus YGR229C, strain SMI1, hits give low values",0.984
same,normalized growth,"locus YGR252W, strain gcn5, hits give low values",0.935
same,normalized growth,"locus YHR013C, strain ard1, hits give low values",0.965
same,normalized growth,"locus YHR027C, strain rpn1, hits give low values",0.997
same,normalized growth,"locus YHR030C, strain SLT2, hits give low values",1.05 and 1.01
same,normalized growth,"locus YHR079C, strain IRE1 (second series), hits give low values",1
same,normalized growth,"locus YHR079C, strain IRE1, hits give low values",1.02
same,normalized growth,"locus YHR094C, strain hxt1, hits give low values",1.02
same,normalized growth,"locus YHR129C, strain ARP1, hits give low values",1.06
same,normalized growth,"locus YHR142W, strain chs7, hits give low values",0.78 (active)
same,normalized growth,"locus YHR200W, strain rpn10, hits give low values",0.999
same,normalized growth,"locus YIL066C, strain RNR3, hits give low values",1.03
same,normalized growth,"locus YIL073C, strain SPO22, hits give low values",0.994
same,normalized growth,"locus YIL125W, strain kgd1, hits give low values",1.03
same,normalized growth,"locus YIR030C, strain dcg1, hits give low values",1.01
same,normalized growth,"locus YJL092W, strain hpr5, hits give low values",1.01
same,normalized growth,"locus YJL095W, strain BCK1 (second series), hits give low values",0.83 (active)
same,normalized growth,"locus YJL095W, strain BCK1, hits give low values",1.04 and 1.01
same,normalized growth,"locus YJL115W, strain asf1, hits give low values",1.04
same,normalized growth,"locus YJL129C, strain trk1, hits give low values",0.921
same,normalized growth,"locus YJL134W, strain LCB3, hits give low values",1.03
same,normalized growth,"locus YJL154C, strain vps35, hits give low values",1.02
same,normalized growth,"locus YJL164C, strain tpk1, hits give low values",0.865 (active)
same,normalized growth,"locus YJL166W, strain qcr8, hits give low values",0.845 (active)
same,normalized growth,"locus YJL168C, strain set2, hits give low values",1.02
same,normalized growth,"locus YJL187C, strain SWE1 (second series), hits give low values",1
same,normalized growth,"locus YJR043C, strain POL32, hits give low values",0.969
same,normalized growth,"locus YJR066W, strain TOR1, hits give low values",0.96
